Screen size: about 300,000 compounds; about 4,000 (1.3%) were called active.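 How the source made its calls: active means mean replicate score, as percent of positive control median, at least 50; inconclusive means mean below 50 but one replicate at or above 50; inactive means mean and every replicate below 50.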 The full list was thinned out, with actives kept by preference.

The nature of the assay: kanamycin survival loss of SKKanGAS strain – BacTiter-Glo luminescence, streptokinase expression inhibitor project, primary screen (AID 1662).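 Further: strain carries kanamycin resistance gene driven by streptokinase promoter and grows in 40 µg/ml kanamycin; loss of luminescence reflects streptokinase promoter inhibition or plain growth inhibition; 0% = median of DMSO wells and 100% = positive control at its reference dose.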 The conditions noted are these: S. pyogenes SKKanGAS, kanamycin growth, 6 h, at 7.5 µM, active compounds read high.
A word on the inhibition: it is the drop in the measured response relative to a control, in per cent. With `Cc1ccc(C(=O)N/N=C\c2cc(Br)c(Br)o2)cn1`, the inhibition was 6.13% (inactive).

In the case of `O=C(O)CCn1cc(/C=C/C(=O)c2ccc(Cl)cc2)c(-c2cccc(Br)c2)n1`, the inhibition was 63.3% (active).

Consider `CSCCC(NS(=O)(=O)c1ccccc1F)C(=O)N1CC=C(c2ccccc2)CC1` (centres undefined), for which the inhibition is -1.43% (inactive).

As for `Cc1[nH]n(-c2cccc(Cl)c2)c(=O)c1/C=N/n1c(C)nc2ccccc2c1=O`, the inhibition is 79.2% (active).

For `Cn1ncc2c(NNC(=O)Cc3cccc4ccccc34)ncnc21`, the inhibition was -0.379% (inactive).

As for `CCC(c1nnc(SCC(=O)NNC(=O)c2ccccc2)n1Cc1ccccc1)N(C)C` (centres undefined), the inhibition was -9.47% (inactive).

In the case of `Cc1ccc(NC(=S)NC(=O)c2ccc(-c3ccccc3)cc2)cc1`, the inhibition was 9.46% (inactive).

Take `Cc1sc2nc(SCC(N)=O)n(C)c(=O)c2c1C`: the inhibition was -2.36% (inactive).

Turning to `O=C(Nc1ccccc1-c1nnn(CC(=O)N2CCCc3ccccc32)n1)c1cccc(Cl)c1`, the inhibition was -0.017% (inactive).

As for `COc1cc(-c2cc(C(=O)OCC(=O)Nc3ccc4c(c3)OCO4)c3ccccc3n2)cc(OC)c1OC`, the inhibition is 13.9% (inactive).

Take `COCC(C)n1c(C)cc(C(=O)CSc2cc(C)c3ccccc3n2)c1C` (centres undefined): the inhibition is 2.07% (inactive).

As for `OCc1ccc(-c2ccccc2)c(-c2ccccc2)c1`, the inhibition is -11.9% (inactive).

As to `NC(=O)c1nsc(C(=O)N(CC(=O)NCc2ccc(F)cc2)Cc2ccco2)c1N`, the inhibition is 0.443% (inactive).

Regarding `C/[N+]([O-])=C\c1ccc([N+](=O)[O-])o1`, the inhibition was 1.43% (inactive).

For `c1ccc(-c2nc(NCc3ccco3)c3ccccc3n2)cc1`, the inhibition was -7.68% (inactive).

Consider `CCCCc1nc(NCc2ccccc2)c(C#N)c2c1CCCC2`, for which the inhibition is 60% (active).

On to `Cc1ccc(S(=O)(=O)c2ccc(Cl)cc2)cc1S(=O)(=O)NC(C(=O)O)C(C)C` (centres undefined), for which the inhibition was 0.0508% (inactive).

In the case of `CNC(=S)NNC(=O)c1ccc(N(C)C)cc1`, the inhibition is -13.5% (inactive).

Turning to `CNC(=S)N/N=C/c1cn(Cc2ccc(C)cc2)c2ccccc12`, the inhibition is 53.8% (active).

For `Cn1c(-c2ccc(C(=O)c3ccccc3)s2)nc2ccccc21`, the inhibition was -1.65% (inactive).

Turning to `CC(=O)Nc1nc2ccccc2n1Cc1ccc(C)cc1`, the inhibition is 24.3% (inactive).

Take `O=[N+]([O-])/C=C/c1ccc2c(ccn2Cc2ccccc2)c1`: the inhibition was 81% (active).

On to `O=C1OC(OC(=O)c2ccccc2Br)C(N2CCOCC2)=C1Cl` (centres undefined), for which the inhibition is 35.8% (inactive).

In the case of `Cc1ccc(S(=O)(=O)N2CCOCC2)cc1C(=O)Nc1ccccc1N1CCCC1`, the inhibition is -4.42% (inactive).

Consider `COC(=O)CNS(=O)(=O)c1ccc(Cc2ccc(S(=O)(=O)NCC(=O)OC)cc2)cc1`, for which the inhibition was 0.851% (inactive).

In the case of `O=C(O)c1ccc(NS(=O)(=O)c2ccc3c(c2)C(=O)c2cc(S(=O)(=O)Nc4ccc(C(=O)O)cc4)ccc2-3)cc1`, the inhibition was 7.11% (inactive).

In the case of `CCCCCn1c(SCCC(C)C)nc2c1c(=O)[nH]c(=O)n2C`, the inhibition is 26.4% (inactive).

Turning to `COc1cc(NS(=O)(=O)c2ccc(N/C=C(\C=O)c3nc4cc(Cl)ccc4o3)cc2)nc(OC)n1`, the inhibition is 22% (inactive).

For the molecule `CN(C)CCCNC(=S)N1CCN(c2nc(-c3ccccc3)cs2)CC1`, the inhibition is -0.915% (inactive).

For `Cc1ccc(C)c(NC(=S)NNC(=O)c2csc(C)c2)c1`, the inhibition was -5.04% (inactive).

`O=C(CSc1ccc(-c2ccccn2)nn1)Nc1ccccc1`: the inhibition was -3.36% (inactive).

On to `COCCCNC(=O)CSc1nc2ccc(N3CCOCC3)cc2c(=O)n1CCc1ccccc1`, for which the inhibition was 34.6% (inactive).

Take `COc1ccc(-c2oc3ncnc(NCCCO)c3c2-c2ccc(OC)cc2)cc1`: the inhibition is 33.4% (inactive).

Consider `Clc1cccc(N=C2NN=C(c3ccc4c(c3)OCCO4)CS2)c1`, for which the inhibition was 21.6% (inactive).

Consider `CCOC(=O)c1cnc(-c2ccccc2)nc1Oc1ccc(C)cc1`, for which the inhibition was 20.4% (inactive).

For `O=C(CCCO)N/N=C/c1cc(Br)ccc1O`, the inhibition is -3.72% (inactive).

For the molecule `O=C(CCCCCn1c(=S)[nH]c2cc3c(cc2c1=O)OCO3)N1CCN(c2ccc(F)cc2)CC1`, the inhibition was 4.31% (inactive).

Take `C=C(C)COc1ccc(-c2n[nH]c(C)c2-c2ccccc2)c(O)c1`: the inhibition was 62.3% (active).

On to `CNC(=O)c1[nH]cnc1C(=O)N[C@@H](CC(C)C)C(=O)OC(C)(C)C`, for which the inhibition is -5.44% (inactive).

In the case of `CC(=O)Nc1nc(N(C)C)nc(N(C)C)n1`, the inhibition is 2.59% (inactive).

For the molecule `CCCCc1nc(NCCN)c(C#N)c2c1CSC(C)(C)C2`, the inhibition is -15.3% (inactive).

With `Cc1ccc2c(c1)c1ncnc(N3CCc4ccccc4C3)c1n2C`, the inhibition is 47.1% (inactive).

Take `CCOc1ccccc1NC(=O)Cn1nnc(C(=O)NCc2cccs2)c1N`: the inhibition was -0.164% (inactive).

For the molecule `CCOC(=O)c1ccccc1NS(=O)(=O)c1c(C)nc2sccn2c1=O`, the inhibition is -2.29% (inactive).

For `COc1nc(NC2CCCCC2)nc(N2CCCCCC2)n1`, the inhibition is 75.9% (active).

Consider `O=C(c1cccs1)C1C(c2ccc(Br)cc2)NC(=S)NC1(O)C(F)(F)F` (centres undefined), for which the inhibition was -1.18% (inactive).

In the case of `Nc1nc(NC(=O)/C=C/c2ccc(F)cc2)nn1-c1ccccc1`, the inhibition is 76.1% (active).

Regarding `CC(C)c1ccc(NC(=S)NNc2ccc(Cl)c(C(=O)O)c2)cc1`, the inhibition was 5.7% (inactive).

As for `CCCn1c(C2CCCN2c2nc(-c3ccc(C)cc3)cs2)nc2cc(Cl)c(N3CCCCC3)cc21` (centres undefined), the inhibition was 9.01% (inactive).

As for `O=C(c1cccc(F)c1)N1CCN(c2ccc([N+](=O)[O-])c3cccnc23)CC1`, the inhibition was -4.2% (inactive).

Take `CC(C)c1ccccc1OCC(O)CN(CC(O)COc1cccc2ccccc12)C(C)C` (centres undefined): the inhibition is 97.9% (active).

As for `O=C(NNc1ccccc1Cl)C(O)(c1cccc(C(F)(F)F)c1)c1cccc(C(F)(F)F)c1`, the inhibition is 98.2% (active).

`CCn1c(SCC(=O)NC2CC2)nnc1-c1ccccn1`: the inhibition is 0.558% (inactive).

For the molecule `Cc1cc(Cl)c2oc(C(=O)NC(C)c3ccncn3)c(C)c2c1` (centres undefined), the inhibition is -5.52% (inactive).

For the molecule `CC1CC(=O)N(CC(=O)Nc2cccc(Cl)c2)c2ccccc2S1(=O)=O` (centres undefined), the inhibition was -1.88% (inactive).

`Cc1cc(C)c(C2C3=C(Nc4c2c(C)nn4-c2ccccn2)c2ccccc2C3=O)c(C)c1` (centres undefined): the inhibition is 57.1% (active).

For `Cc1[nH]n(-c2ccccc2)c(=O)c1/C=N/NC(=O)c1ccoc1C`, the inhibition was -29.8% (inactive).

Regarding `COc1cc(-c2nnc(NC(=O)C3=COCCO3)o2)cc(OC)c1OC`, the inhibition was 2.37% (inactive).

Consider `Oc1ccc(CN2CCN(c3ncccn3)CC2)cc1`, for which the inhibition was -0.583% (inactive).

The values are drawn from PubChem BioAssay AID1662 (Broad Institute, 2009).
